The panel holds about 83,000 compounds, 20% with a hit somewhere; the sample as a whole holds those more often.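 96-well plates, one dose, 48 hours. Percent growth reported; active if below 10.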 A number with no mark means an inactive call. Active and inactive are the calls of the source.

The test system of the first assay is IGROV1 ovarian. Briefly: NCI-60 one-dose screen, 48 h (100 = growth as untreated, 0 = no growth, -100 = all killed). As to conditions: 10 µM.
In the case of `O=C1Nc2ccc(F)cc2/C1=C/c1cccc(OCc2ccccc2)c1`, the growth was 36.6%.
For the compound `Cc1ccc(NC(=O)c2ccc(-n3c(=O)[nH]c4ccccc4c3=O)cc2)cc1`, the growth was 103%.
Turning to `O=C(Nc1ccncc1)c1ccc(-n2c(=O)[nH]c3ccccc3c2=O)cc1`, the growth was 107%.
Still for that read-out and setting: the figure for `Cc1ccc(-c2cc(-c3cc4ccccc4nc3Cl)[nH]c(=S)n2)cc1` is 58.7%; for `O=C(c1ccc(Cl)cc1)C1[C@H](c2ccc(Br)cc2)[C@@H](c2ccccc2)NC12C(=O)Nc1ccc(Cl)cc12` (stereo not given in full) it is -72.4% (active); for `O=C(O)CCCCCCCCCCN1C(=O)/C(=C/c2cnc(-c3ccc(Cl)cc3)s2)SC1=S` it is 23.9%.
With `CN1CCN(c2ccc(Nc3nc(N4CCN(S(=O)(=O)c5ccc(Cl)cc5)CC4)c4sccc4n3)cc2)CC1`, the growth was 84.3%.
With `CN1CCN(c2ccc(C(=O)/C=C/c3cc(Br)ccc3F)cc2)CC1`, the growth is 33.1%.
Consider `O=c1nc(-c2ccccc2)cc(-c2cc3ccccc3nc2Cl)[nH]1`, for which the growth was 56.8%.
As for `CC1=C2C(=C[C@@](C)(CO)[C@@H]2O)/C(=N\N)[C@](C)(O)C12CC2`, the growth is -11.3% (active).
On to `O=C(c1ccc(O)cc1)C1[C@H](c2ccc(Br)cc2)[C@@H](c2ccccc2)NC12C(=O)Nc1ccc(Br)cc12` (stereo not given in full), for which the growth is -6.01% (active).
Turning to `COc1ccc(C=CC(=O)c2ccc(-n3c(C)nc4c(cnn4-c4ccccc4)c3=O)cc2)cc1`, the growth was 92.7%.
In the case of `O=C(c1ccc(O)cc1)C1[C@H](c2ccccc2Br)[C@@H](c2ccccc2)NC12C(=O)Nc1ccc(Cl)cc12` (stereo not given in full), the growth is 7.88% (active).
With `O=C(c1ccccc1)n1ccc(-c2cc3cc(Br)ccc3oc2=O)n1`, the growth was 16%.
With `C#Cc1ccc(S(=O)(=O)Nc2cccc(-c3csc(NC(C)=O)n3)c2)cc1`, the growth was 49.5%.
Still for that read-out and setting: as for `O=C(N/N=C/c1ccc(-c2cccc([N+](=O)[O-])c2)o1)c1[nH]c2ccc(Br)cc2c1-c1ccccc1`, the figure is 33.7%.
For `O=C(Nc1nc2ccc([N+](=O)[O-])cc2s1)Nc1cc(Cl)ccc1I`, the growth was 13.8%.
In the case of `C=C(c1ccc(OC)c(N)c1)c1cc(C)nc2ccccc12`, the growth is 17.1%.
For the compound `CNC(=O)c1cccc(N2CCc3c2ccc(NC(=O)Nc2ccc(N4CCN(C)CC4)c(C(F)(F)F)c2)c3F)c1`, the growth was -91.7% (active).
Take `COc1ccc([C@H]2C(C(=O)c3ccc(Cl)cc3)C3(N[C@@H]2c2ccccc2)C(=O)Nc2ccc(Br)cc23)cc1` (stereo not given in full): the growth is 7.23% (active).
On the same count and under the same terms, as for `CN1CCN(Cc2ccc(C(=O)Nc3cccc(Nc4ccc5cc(O)ccc5n4)c3)cc2C(F)(F)F)CC1`, the figure is -37.8% (active).
On to `Brc1ccc(/C=N/Nc2ncnc3sc4c(c23)CCN(Cc2ccccc2)C4)cc1`, for which the growth is 94.6%.
Still for that read-out and setting: the figure for `COc1ccc(C(C)=C(c2ccc(OCCCN(C)C)cc2)c2ccc(OCCCN(C)C)cc2)cc1` is -91.1% (active); for `C=C(C)[C@@H]1CC[C@]2(C(=O)OC)CC[C@]3(C)[C@H](CC[C@@H]4[C@@]5(C)CC[C@H](N)C(C)(C)[C@@H]5CC[C@]43C)[C@@H]12` it is -95.8% (active); for `CS(=O)(=O)Nc1ccc(-c2ccc3c(c2)ncn3-c2ccc(NC(=O)Nc3ccc(Br)cc3)cc2)cc1` it is 26.7%.
On to `CCCS(=O)(=O)c1oc(-c2ccc(F)cc2)nc1S(=O)(=O)c1ccc(F)cc1`, for which the growth was 74.9%.
For `CC(C)CCSc1nc(NC2CC2)c(C#N)c(-c2ccc(C(C)C)cc2)n1`, the growth is 113%.
For `Cc1ccc(-c2nc3ccc(C(=O)N=Nc4c(O)[nH]c5ccc([N+](=O)[O-])cc45)cc3[nH]2)cc1`, the growth is 89.2%.

The next assay has as its system OVCAR-3 ovarian. Described as above. Conditions: 10 µM.
Consider `CN1CCN(c2ccc(Nc3nc(N4CCN(S(=O)(=O)c5ccc(F)cc5)CC4)c4sccc4n3)cc2)CC1`, for which the growth was -79% (active).
In the case of `CCCCCc1ccc(S(=O)(=O)Nc2cc(-c3csc(N(C)C(C)=O)n3)ccc2N2CCN(C)CC2)cc1`, the growth was 60.2%.
On to `CN1CCN(c2ccc(Nc3nc(NCCCNC(=O)C4CCCCC4)c4sccc4n3)cc2)CC1`, for which the growth is 33.4%.
Turning to `N[C@@H](CSSC[C@H](N)C(=O)Nc1ccc(OCC2CCCC2)cc1)C(=O)Nc1ccc(OCC2CCCC2)cc1`, the growth is -86.5% (active).
In the case of `COc1ccc2nc(Cl)c(-c3cc(-c4ccccc4)nc(=O)[nH]3)cc2c1`, the growth is 16.6%.
Still for that read-out and setting: as for `O=C(Nc1ccc(OCc2ccccc2)cc1)Nc1ccc(Cl)c(C(F)(F)F)c1`, the figure is 7.77% (active); as for `COc1ccc2[nH]c(O)c(N=NC(=O)COc3ccc(NC(=O)Nc4ccc(Cl)cc4)cc3)c2c1`, -30.6% (active).
As for `Cc1cc2c(c(O)c1Br)-c1ncoc1C(=O)[C@]1(C)CC[C@H](C(C)C)[C@H]21`, the growth is 18.2%.
As for `CCN1CCN(c2ccc(NC(=O)Nc3ccc4c(c3F)CCN4c3ccnc(C(=O)NC)c3)cc2C(F)(F)F)CC1`, the growth is -85.6% (active).
Turning to `O=C1Nc2ccc(F)cc2/C1=C/c1cccc(OCc2ccccc2)c1`, the growth is 7.98% (active).
Same read-out and setting: as for `Cc1ccc(NC(=O)c2ccc(-n3c(=O)[nH]c4ccccc4c3=O)cc2)cc1`, the figure is 90.5%.
Regarding `O=C(Nc1ccncc1)c1ccc(-n2c(=O)[nH]c3ccccc3c2=O)cc1`, the growth is 113%.
For the compound `Cc1ccc(-c2cc(-c3cc4ccccc4nc3Cl)[nH]c(=S)n2)cc1`, the growth was 68.4%.
For the compound `O=C(c1ccc(Cl)cc1)C1[C@H](c2ccc(Br)cc2)[C@@H](c2ccccc2)NC12C(=O)Nc1ccc(Cl)cc12` (stereo not given in full), the growth was -88% (active).
As for `O=C(O)CCCCCCCCCCN1C(=O)/C(=C/c2cnc(-c3ccc(Cl)cc3)s2)SC1=S`, the growth is -15.1% (active).
As for `CN1CCN(c2ccc(Nc3nc(N4CCN(S(=O)(=O)c5ccc(Cl)cc5)CC4)c4sccc4n3)cc2)CC1`, the growth was -34.9% (active).
With `CN1CCN(c2ccc(C(=O)/C=C/c3cc(Br)ccc3F)cc2)CC1`, the growth is 33.8%.
As for `O=c1nc(-c2ccccc2)cc(-c2cc3ccccc3nc2Cl)[nH]1`, the growth was 8.83% (active).
As to `CC1=C2C(=C[C@@](C)(CO)[C@@H]2O)/C(=N\N)[C@](C)(O)C12CC2`, the growth was -24.4% (active).
For the compound `O=C(c1ccc(O)cc1)C1[C@H](c2ccc(Br)cc2)[C@@H](c2ccccc2)NC12C(=O)Nc1ccc(Br)cc12` (stereo not given in full), the growth is -38.9% (active).
Same read-out and setting: the figure for `COc1ccc(C=CC(=O)c2ccc(-n3c(C)nc4c(cnn4-c4ccccc4)c3=O)cc2)cc1` is 61%; for `O=C(c1ccc(O)cc1)C1[C@H](c2ccccc2Br)[C@@H](c2ccccc2)NC12C(=O)Nc1ccc(Cl)cc12` (stereo not given in full) it is -46.2% (active).
For `O=C(c1ccccc1)n1ccc(-c2cc3cc(Br)ccc3oc2=O)n1`, the growth is 38.8%.
Turning to `C#Cc1ccc(S(=O)(=O)Nc2cccc(-c3csc(NC(C)=O)n3)c2)cc1`, the growth is 82.7%.
On the same count and under the same terms, as for `O=C(N/N=C/c1ccc(-c2cccc([N+](=O)[O-])c2)o1)c1[nH]c2ccc(Br)cc2c1-c1ccccc1`, the figure is 1.91% (active).
As to `O=C(Nc1nc2ccc([N+](=O)[O-])cc2s1)Nc1cc(Cl)ccc1I`, the growth is -21.2% (active).
In the case of `C=C(c1ccc(OC)c(N)c1)c1cc(C)nc2ccccc12`, the growth was -4.17% (active).
Same read-out and setting: as for `CNC(=O)c1cccc(N2CCc3c2ccc(NC(=O)Nc2ccc(N4CCN(C)CC4)c(C(F)(F)F)c2)c3F)c1`, the figure is -80% (active); as for `COc1ccc([C@H]2C(C(=O)c3ccc(Cl)cc3)C3(N[C@@H]2c2ccccc2)C(=O)Nc2ccc(Br)cc23)cc1` (stereo not given in full), -30.8% (active); as for `CN1CCN(Cc2ccc(C(=O)Nc3cccc(Nc4ccc5cc(O)ccc5n4)c3)cc2C(F)(F)F)CC1`, -58.9% (active).
Take `Brc1ccc(/C=N/Nc2ncnc3sc4c(c23)CCN(Cc2ccccc2)C4)cc1`: the growth is 33%.
`COc1ccc(C(C)=C(c2ccc(OCCCN(C)C)cc2)c2ccc(OCCCN(C)C)cc2)cc1`: the growth is -81.3% (active).
In the case of `C=C(C)[C@@H]1CC[C@]2(C(=O)OC)CC[C@]3(C)[C@H](CC[C@@H]4[C@@]5(C)CC[C@H](N)C(C)(C)[C@@H]5CC[C@]43C)[C@@H]12`, the growth is -78.1% (active).
`CS(=O)(=O)Nc1ccc(-c2ccc3c(c2)ncn3-c2ccc(NC(=O)Nc3ccc(Br)cc3)cc2)cc1`: the growth is 5.29% (active).
`CCCS(=O)(=O)c1oc(-c2ccc(F)cc2)nc1S(=O)(=O)c1ccc(F)cc1`: the growth was -96% (active).
For `CC(C)CCSc1nc(NC2CC2)c(C#N)c(-c2ccc(C(C)C)cc2)n1`, the growth is 117%.
With `Cc1ccc(-c2nc3ccc(C(=O)N=Nc4c(O)[nH]c5ccc([N+](=O)[O-])cc45)cc3[nH]2)cc1`, the growth is 21.9%.

The values above are taken from PubChem BioAssay (NCI).
